The target in assay [1] is Rap guanine nucleotide exchange factor 3 (Homo sapiens) (UniProt O95398). Description: Confirmatory qHTS for antagonist of cAMP-regulated guanine nucleotide exchange factor 3 (EPAC1) (AID 1645880).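 For activity, negative = inhibition: plate controls were DMSO only for no effect and full effect of the ATA control for full effect.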 Note: nearly all actives have a fitted effect of over 55% in size. Note: potency is the fitted concentration of half-maximal effect. The following applies: EPAC1 Rap1B-BODIPY-GDP exchange, fluorescence; activity, negative = inhibition: at 115 µM (top of the series). The gist of the method: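 Nucleotide exchange uses 100 nM EPAC1, 250 nM RAP1B-BODIPY-GDP and 50 uM GDP, with compounds in a concentration-titration series. After 5 min at room temperature, fluorescence (480 nm ex/540 nm em) is read every 5 min for 30 min. Data are normalized to control ATA and DMSO.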
Sequence of Rap guanine nucleotide exchange factor 3 (Homo sapiens) (O95398 whole entry, looked up): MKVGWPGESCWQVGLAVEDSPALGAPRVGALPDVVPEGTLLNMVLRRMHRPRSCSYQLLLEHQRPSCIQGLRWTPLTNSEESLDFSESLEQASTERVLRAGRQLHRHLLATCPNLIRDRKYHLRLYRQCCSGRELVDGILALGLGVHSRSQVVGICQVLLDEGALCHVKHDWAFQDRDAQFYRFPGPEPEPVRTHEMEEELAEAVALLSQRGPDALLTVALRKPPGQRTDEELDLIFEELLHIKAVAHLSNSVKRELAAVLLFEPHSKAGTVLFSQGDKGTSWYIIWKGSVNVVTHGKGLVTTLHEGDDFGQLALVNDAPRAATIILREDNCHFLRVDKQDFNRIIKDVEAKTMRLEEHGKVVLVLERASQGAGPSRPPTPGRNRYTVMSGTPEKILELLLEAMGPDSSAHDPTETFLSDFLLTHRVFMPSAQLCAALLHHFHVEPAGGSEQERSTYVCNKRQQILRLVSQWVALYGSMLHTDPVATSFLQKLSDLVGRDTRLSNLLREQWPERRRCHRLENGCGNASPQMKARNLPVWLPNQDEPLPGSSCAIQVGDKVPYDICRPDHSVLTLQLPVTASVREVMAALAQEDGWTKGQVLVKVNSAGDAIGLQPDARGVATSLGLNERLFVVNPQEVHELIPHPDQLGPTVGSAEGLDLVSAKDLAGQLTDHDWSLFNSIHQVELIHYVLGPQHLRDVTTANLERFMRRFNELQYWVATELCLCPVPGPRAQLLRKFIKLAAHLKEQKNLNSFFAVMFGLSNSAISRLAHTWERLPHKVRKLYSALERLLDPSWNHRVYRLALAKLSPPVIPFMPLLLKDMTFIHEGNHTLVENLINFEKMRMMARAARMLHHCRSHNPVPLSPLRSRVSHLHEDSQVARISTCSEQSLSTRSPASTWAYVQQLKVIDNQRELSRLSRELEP

For assay [2] the target is unchanged. Description: Confirmatory qHTS for agonist of cAMP-regulated guanine nucleotide exchange factor 3 (EPAC1) (AID 1645881).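 Note: EPAC1 catalysed release of BODIPY-GDP from Rap1B seen as fluorescence loss; 100% = effect of cAMP agonist control; nearly all actives have a fitted effect of over 75% in size.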 A general note: In qHTS, concentration-response curves come from the screen itself.
For assay [3], the target named is Rap guanine nucleotide exchange factor 4 (Homo sapiens) (UniProt Q8WZA2). Put plainly: Confirmatory qHTS for agonist of cAMP-regulated guanine nucleotide exchange factor 4 (EPAC2) (AID 1645884).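 Note: nucleotide exchange releases bodipy-GDP from Rap1 and this lowers its fluorescence; % is set by controls: 0 for no effect and ±100 for the full control effect; nearly all actives have a fitted effect of over 65% in size.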
Sequence of Rap guanine nucleotide exchange factor 4 (Homo sapiens) (Q8WZA2 whole entry, looked up): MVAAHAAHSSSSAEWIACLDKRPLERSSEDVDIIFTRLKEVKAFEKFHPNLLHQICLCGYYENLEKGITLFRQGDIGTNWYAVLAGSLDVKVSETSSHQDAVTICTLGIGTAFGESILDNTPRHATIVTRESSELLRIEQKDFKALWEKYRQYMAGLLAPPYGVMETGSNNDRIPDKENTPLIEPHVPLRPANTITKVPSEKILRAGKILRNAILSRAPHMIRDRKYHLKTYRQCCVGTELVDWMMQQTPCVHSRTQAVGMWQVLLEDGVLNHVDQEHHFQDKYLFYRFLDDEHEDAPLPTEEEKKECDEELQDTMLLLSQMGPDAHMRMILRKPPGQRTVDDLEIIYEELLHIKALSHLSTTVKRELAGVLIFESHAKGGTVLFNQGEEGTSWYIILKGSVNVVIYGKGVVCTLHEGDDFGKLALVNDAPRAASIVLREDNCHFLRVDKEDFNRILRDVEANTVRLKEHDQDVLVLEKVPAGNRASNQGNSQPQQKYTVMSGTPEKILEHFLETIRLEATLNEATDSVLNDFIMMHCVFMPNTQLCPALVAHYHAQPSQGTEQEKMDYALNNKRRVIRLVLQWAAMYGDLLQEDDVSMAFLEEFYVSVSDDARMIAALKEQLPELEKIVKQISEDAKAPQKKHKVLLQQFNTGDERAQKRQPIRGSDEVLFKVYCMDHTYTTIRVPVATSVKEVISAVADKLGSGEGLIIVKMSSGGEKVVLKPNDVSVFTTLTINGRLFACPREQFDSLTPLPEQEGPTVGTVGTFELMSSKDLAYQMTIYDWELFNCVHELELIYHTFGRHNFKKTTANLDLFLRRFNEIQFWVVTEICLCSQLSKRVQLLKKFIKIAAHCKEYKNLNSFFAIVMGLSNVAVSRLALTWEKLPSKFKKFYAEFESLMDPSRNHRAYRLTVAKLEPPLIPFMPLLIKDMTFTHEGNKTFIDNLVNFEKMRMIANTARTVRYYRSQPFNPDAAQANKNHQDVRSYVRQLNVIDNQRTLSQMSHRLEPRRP
Assay [4] addresses Rap guanine nucleotide exchange factor 3 (Homo sapiens) (UniProt O95398). Description: Counterscreen qHTS for antagonist of cAMP-regulated guanine nucleotide exchange factor 3 (EPAC1) (AID 1645888).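 Note: fluorescence loss as bound BODIPY-GDP is released from Rap1B; % of control where 0% means no effect.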 The gist of the method:
(§1)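 Measured: fluorescence of BODIPY-GDP bound to Rap1B, which falls as exchange proceeds. Conditions include 50 uM competing GDP, 5 and 30 min reads, and a later cAMP challenge for antagonist detection.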
On the technique in general: The purpose of a counterscreen is to sort out artefacts and off-target activity.

Assay [5] shares this target. Put plainly: Counterscreen qHTS for agonist of cAMP-regulated guanine nucleotide exchange factor 3 (EPAC1) (AID 1645889). Note: % of control where 0% means no effect; nearly all actives have a fitted effect of over 40% in size. The gist of the method: as §1

Records with an inconclusive call do not appear. Unmarked numbers belong to inactive results. Calls of active or inactive are those of the source. Calls come from the whole dose curve; as a rule, active = well fitted curve in the direction sought with a large enough effect; inconclusive = small, poorly fitted or top-dose-only effect, or another doubt; inactive = no such curve, though single readings can be large; an effect the other way counts as inactive or inconclusive.

In the case of `CC1(C)c2ccccc2N(CC(N)=O)C12C=Cc1ccccc1O2` (stereo not given), the Potency entry in assay [1] and in assay [2] was “inactive” each time. The activation in assay [3] was -0.49% [at 17.1 µM, percent relative to cAMP agonist control]; in assay [5], 10.1% [at 30.8 µM]. Moreover, the activity change, negative = inhibition in assay [4] was 6.74% [at 30.8 µM].
`CC(C)(C)c1ccc(OCC(=O)Nc2ccc(C(=O)Nc3ccccc3C(=O)O)cc2)cc1`: in assay [1], the Potency was 75.7 µM (active). For the same compound, the Potency result in assay [2], in assay [3], in assay [4] and in assay [5] was “inactive” each time.
For the compound `Cc1cc(=O)oc2cc(NC(=O)C(C)Oc3ccccc3)ccc12` (stereo not given), the Potency result in assay [1], in assay [2], in assay [3], in assay [4] and in assay [5] was “inactive” throughout.
As to `CC1=C(C(=O)OCc2ccccc2)C(c2ccc(Cl)cc2Cl)NC(=O)N1CCCCCC(=O)O` (stereo not given), in assay [1], the Potency is 75.7 µM (active). The Potency result in assay [2], in assay [3], in assay [4] and in assay [5] was “inactive” in each case.
Consider `CCCS(=O)(=O)NC(=O)C1(C)CCN(C(=O)c2cccc(OC(F)(F)F)c2)C1` (stereo not given), for which the Potency entry in assay [1], in assay [2], in assay [3], in assay [4] and in assay [5] was “inactive” in each case.
With `COc1ccc2nc(N3C(=O)C(O)=C(C(=O)c4ccco4)C3c3ccc(C)o3)sc2c1` (stereo not given), the Potency in assay [1] was 26.9 µM (active). The Potency result in assay [2], in assay [3], in assay [4] and in assay [5] was “inactive” each time.
In the case of `Cc1ccc(Cl)cc1N1CCN(C(=O)c2cccc3c(=O)c(C)c(-c4ccccc4)oc23)CC1`, the Potency entry in assay [1] and in assay [2] was “inactive” each time. The activation in assay [3] is 13% [at 17.1 µM, percent relative to cAMP agonist control]; in assay [5] it was 25.9% [at 30.8 µM]. The activity change, negative = inhibition in assay [4] is -10.3% [at 30.8 µM].
Regarding `C#CCOc1nc(C)cc(C)c1S(=O)(=O)c1ccccc1C`, the Potency result in assay [1] and in assay [2] was “inactive” each time. Moreover, the activation in assay [3] is -13.7% [at 17.1 µM, percent relative to cAMP agonist control]; in assay [5], -3.33% [at 30.8 µM]. Further, in assay [4], the activity change, negative = inhibition is -7.83% [at 30.8 µM].
In the case of `CS(=O)(=O)c1ccc2c(c1)SC1=NC(=O)/C(=C/c3ccco3)C(=N)N12`, the Potency in assay [1] was 12 µM (active). In addition, the Potency entry in assay [2], in assay [3], in assay [4] and in assay [5] was “inactive” throughout.
On to `COCc1cc(C)nc(SCC(=O)c2ccc(O)c(O)c2)c1C#N`, for which the Potency in assay [1] was 37.9 µM (active). Further, the Potency entry in assay [2], in assay [3], in assay [4] and in assay [5] was “inactive” in each case.
For the compound `Cc1cc(C)c(S(=O)(=O)c2ccc(F)cc2)c(C)c1`, the Potency entry in assay [1] and in assay [2] was “inactive” in each case. Also, the activation in assay [3] is 0% [at 17.1 µM, percent relative to cAMP agonist control]; in assay [5], -0.628% [at 30.8 µM]. The activity change, negative = inhibition in assay [4] was -27.6% [at 30.8 µM].
`Cc1ccc(S(=O)(=O)NN2C(=O)/C(=C/c3cccc(F)c3)SC2=S)cc1`: the Potency in assay [1] is 23.9 µM (active). Moreover, the Potency result in assay [2], in assay [3], in assay [4] and in assay [5] was “inactive” each time.
On to `Cc1cccc(NC(=O)Cn2c(O)c(N=NC(=O)c3ccccc3O)c3ccccc32)c1`, for which, in assay [1], the Potency is 75.7 µM (active). Moreover, the Potency result in assay [2], in assay [3], in assay [4] and in assay [5] was “inactive” throughout.
`COc1nc(-c2ccccc2)c2cc(Br)ccc2n1`: the Potency result in assay [1] and in assay [2] was “inactive” in each case. The activation is -6.23% [at 17.1 µM, percent relative to cAMP agonist control] in assay [3] and 24.2% [at 30.8 µM] in assay [5]. For the same compound, the activity change, negative = inhibition in assay [4] is 8.88% [at 30.8 µM].
As to `Cc1ccc(S(=O)(=O)NCc2ccccc2)cc1C(=O)N1CCCC(C(F)(F)F)C1` (stereo not given), the Potency entry in assay [1], in assay [2], in assay [3], in assay [4] and in assay [5] was “inactive” in each case.
For the compound `O=C(N/N=C/c1ccccc1O)c1ccc2c(c1)OCO2`, the Potency entry in assay [1], in assay [2], in assay [3], in assay [4] and in assay [5] was “inactive” throughout.
As for `COc1ccc(C2=CC(=O)OC3(CCCCC3)O2)cc1`, the Potency entry in assay [1] and in assay [2] was “inactive” each time. Moreover, the activation was 5.5% [at 17.1 µM, percent relative to cAMP agonist control] in assay [3] and 7.07% [at 30.8 µM] in assay [5]. The activity change, negative = inhibition in assay [4] is -23.4% [at 30.8 µM].
`CCOC(=O)CSc1nc2c(c(=O)n(C)c(=O)n2C)n1Cc1ccccc1F`: the Potency entry in assay [1], in assay [2], in assay [3], in assay [4] and in assay [5] was “inactive” in each case.
As for `O=C(Cc1ccc(Br)cc1)N(Cc1ccccc1)c1ccccn1`, the Potency entry in assay [1], in assay [2], in assay [3], in assay [4] and in assay [5] was “inactive” throughout.
Regarding `Cc1noc(C)c1COc1ccccc1C(=O)NCCc1ccc(Cl)cc1`, the Potency entry in assay [1], in assay [2], in assay [3], in assay [4] and in assay [5] was “inactive” in each case.
Turning to `CCOC(=O)C1=C(N)c2ccccc2CC1C1CCCC1` (stereo not given), the Potency result in assay [1], in assay [2], in assay [3], in assay [4] and in assay [5] was “inactive” in each case.
For `CNC(=O)CSc1nc2ccccc2c(=O)n1-c1cc(OC)ccc1OC`, the Potency result in assay [1] and in assay [2] was “inactive” throughout. Further, the activation in assay [3] is -3% [at 17.1 µM, percent relative to cAMP agonist control]; in assay [5], 5.72% [at 30.8 µM]. In assay [4], the activity change, negative = inhibition was -17.1% [at 30.8 µM].
Regarding `COc1ccc(S(=O)(=O)Nc2cccc(C)c2C)c2cccnc12`, the Potency result in assay [1], in assay [2], in assay [3], in assay [4] and in assay [5] was “inactive” in each case.
`COc1ccc(N=C2NC(=O)S/C2=C\c2ccc(N(C)C)cc2)cc1`: the Potency result in assay [1], in assay [2], in assay [3], in assay [4] and in assay [5] was “inactive” each time.
In the case of `c1ccc(C(c2ccccc2)c2ccn[nH]2)cc1`, the Potency result in assay [1] and in assay [2] was “inactive” throughout. Moreover, the activation in assay [3] is 1.43% [at 17.1 µM, percent relative to cAMP agonist control]; in assay [5] it was 11.3% [at 30.8 µM]. Besides, the activity change, negative = inhibition in assay [4] was -9.38% [at 30.8 µM].

(Values after PubChem BioAssay (NCATS).)
